Key:
Assay in all cases: log2 ratio of Biotin-Ahx-Ub-VS probe labelling (fragment/DMSO); higher = less target engagement (more negative = stronger competition), active = hit call of the paper (q ≤ 0.05, log2 ratio ≤ -1)
Details in all cases: compound concentration: 200 uM; treatment time: 3 h
USP34 = USP34 (UniProt Q70CQ2)
Method in brief: (§1)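 HEK293T lysate (495 µg per sample, in Tris/CHAPS/IGEPAL buffer with protease inhibitors) was treated in triplicate with fragment at 200 µM or with DMSO for 3 h. It was then treated with Biotin-Ahx-Ub-VS (0.5 µM final) for 1 h. Labelled DUBs were NeutrAvidin-enriched, digested with LysC and trypsin, and run by diaPASEF LC-MS/MS. Spectronaut label-free quantities were global-median-normalised. Values are average log2 ratios fragment/DMSO by unpaired t-test, using proteins with ≥2 unique peptides.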

USP36 = target: T1, USP36 (UniProt Q9P275)
T1 sequence (whole entry): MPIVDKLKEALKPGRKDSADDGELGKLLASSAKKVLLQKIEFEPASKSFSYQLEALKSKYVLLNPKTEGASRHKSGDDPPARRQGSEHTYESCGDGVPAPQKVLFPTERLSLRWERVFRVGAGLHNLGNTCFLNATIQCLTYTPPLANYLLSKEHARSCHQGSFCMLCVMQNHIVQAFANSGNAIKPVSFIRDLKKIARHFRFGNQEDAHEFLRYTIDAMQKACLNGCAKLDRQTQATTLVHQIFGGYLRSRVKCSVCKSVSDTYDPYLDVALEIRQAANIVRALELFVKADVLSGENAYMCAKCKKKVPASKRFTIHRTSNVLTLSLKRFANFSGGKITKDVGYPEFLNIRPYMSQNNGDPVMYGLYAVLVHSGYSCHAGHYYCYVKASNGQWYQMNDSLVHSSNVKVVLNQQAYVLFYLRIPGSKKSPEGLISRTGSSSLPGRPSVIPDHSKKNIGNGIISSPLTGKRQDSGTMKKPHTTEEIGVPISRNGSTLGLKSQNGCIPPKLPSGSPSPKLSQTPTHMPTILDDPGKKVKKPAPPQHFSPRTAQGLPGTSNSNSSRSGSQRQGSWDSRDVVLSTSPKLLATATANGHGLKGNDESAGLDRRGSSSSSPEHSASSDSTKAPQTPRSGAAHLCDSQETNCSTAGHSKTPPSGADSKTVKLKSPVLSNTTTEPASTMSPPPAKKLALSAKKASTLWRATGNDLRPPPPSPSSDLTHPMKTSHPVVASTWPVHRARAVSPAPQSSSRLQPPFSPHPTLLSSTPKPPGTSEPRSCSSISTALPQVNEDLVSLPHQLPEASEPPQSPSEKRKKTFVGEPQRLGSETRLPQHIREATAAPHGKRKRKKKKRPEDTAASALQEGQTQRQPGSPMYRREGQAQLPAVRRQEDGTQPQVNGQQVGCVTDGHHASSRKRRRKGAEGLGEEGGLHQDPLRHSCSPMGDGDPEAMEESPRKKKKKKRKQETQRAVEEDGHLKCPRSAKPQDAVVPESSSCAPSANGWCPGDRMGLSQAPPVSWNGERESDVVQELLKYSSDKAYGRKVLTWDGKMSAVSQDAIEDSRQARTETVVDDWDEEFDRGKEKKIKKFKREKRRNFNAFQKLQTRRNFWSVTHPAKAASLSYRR
Method in brief: as §1

USP38 = target: T2, USP38 (UniProt Q8NB14)
T2 sequence (whole entry): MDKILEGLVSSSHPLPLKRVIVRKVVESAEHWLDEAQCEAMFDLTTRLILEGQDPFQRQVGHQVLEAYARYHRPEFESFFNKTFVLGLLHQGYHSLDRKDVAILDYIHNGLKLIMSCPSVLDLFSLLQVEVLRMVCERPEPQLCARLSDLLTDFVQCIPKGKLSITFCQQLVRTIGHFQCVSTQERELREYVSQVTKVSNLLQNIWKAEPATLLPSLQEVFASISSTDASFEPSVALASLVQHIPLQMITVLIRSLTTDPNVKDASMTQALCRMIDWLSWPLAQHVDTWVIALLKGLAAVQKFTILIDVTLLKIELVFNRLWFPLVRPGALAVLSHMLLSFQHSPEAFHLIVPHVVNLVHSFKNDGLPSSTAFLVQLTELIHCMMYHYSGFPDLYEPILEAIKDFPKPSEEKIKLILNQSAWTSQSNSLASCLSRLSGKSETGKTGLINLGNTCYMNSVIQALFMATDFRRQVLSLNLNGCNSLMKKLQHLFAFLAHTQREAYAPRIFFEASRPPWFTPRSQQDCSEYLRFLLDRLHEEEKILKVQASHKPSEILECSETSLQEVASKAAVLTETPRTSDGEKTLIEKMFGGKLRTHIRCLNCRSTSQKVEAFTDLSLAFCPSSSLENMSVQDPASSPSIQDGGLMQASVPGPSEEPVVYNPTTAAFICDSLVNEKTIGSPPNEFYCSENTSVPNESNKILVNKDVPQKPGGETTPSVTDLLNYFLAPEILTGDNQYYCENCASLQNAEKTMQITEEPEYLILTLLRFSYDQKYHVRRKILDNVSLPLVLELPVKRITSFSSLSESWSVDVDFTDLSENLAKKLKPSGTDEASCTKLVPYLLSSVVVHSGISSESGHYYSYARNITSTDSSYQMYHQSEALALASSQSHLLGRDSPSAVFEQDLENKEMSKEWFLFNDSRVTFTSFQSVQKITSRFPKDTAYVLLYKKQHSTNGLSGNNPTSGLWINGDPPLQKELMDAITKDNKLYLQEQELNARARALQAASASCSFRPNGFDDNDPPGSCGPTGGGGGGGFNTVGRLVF
Method in brief: as §1

USP39 = target: T3, USP39 (UniProt Q53GS9)
T3 sequence (whole entry): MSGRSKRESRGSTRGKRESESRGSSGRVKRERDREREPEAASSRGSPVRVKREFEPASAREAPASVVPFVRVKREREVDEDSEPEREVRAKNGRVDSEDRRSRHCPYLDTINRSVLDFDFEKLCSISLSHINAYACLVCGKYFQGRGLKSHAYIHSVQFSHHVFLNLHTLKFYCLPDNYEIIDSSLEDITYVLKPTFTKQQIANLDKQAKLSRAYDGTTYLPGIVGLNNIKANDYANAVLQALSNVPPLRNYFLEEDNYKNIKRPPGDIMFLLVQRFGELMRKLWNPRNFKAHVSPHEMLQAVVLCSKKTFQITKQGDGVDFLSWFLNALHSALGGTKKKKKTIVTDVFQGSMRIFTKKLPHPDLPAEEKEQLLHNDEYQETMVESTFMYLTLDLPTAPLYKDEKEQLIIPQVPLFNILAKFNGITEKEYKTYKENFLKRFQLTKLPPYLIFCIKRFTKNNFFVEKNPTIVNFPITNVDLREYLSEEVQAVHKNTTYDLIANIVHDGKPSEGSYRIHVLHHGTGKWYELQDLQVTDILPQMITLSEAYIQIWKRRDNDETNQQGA
Method in brief: as §1

USP4 = target: T4, USP4 (UniProt Q13107)
T4 sequence (whole entry): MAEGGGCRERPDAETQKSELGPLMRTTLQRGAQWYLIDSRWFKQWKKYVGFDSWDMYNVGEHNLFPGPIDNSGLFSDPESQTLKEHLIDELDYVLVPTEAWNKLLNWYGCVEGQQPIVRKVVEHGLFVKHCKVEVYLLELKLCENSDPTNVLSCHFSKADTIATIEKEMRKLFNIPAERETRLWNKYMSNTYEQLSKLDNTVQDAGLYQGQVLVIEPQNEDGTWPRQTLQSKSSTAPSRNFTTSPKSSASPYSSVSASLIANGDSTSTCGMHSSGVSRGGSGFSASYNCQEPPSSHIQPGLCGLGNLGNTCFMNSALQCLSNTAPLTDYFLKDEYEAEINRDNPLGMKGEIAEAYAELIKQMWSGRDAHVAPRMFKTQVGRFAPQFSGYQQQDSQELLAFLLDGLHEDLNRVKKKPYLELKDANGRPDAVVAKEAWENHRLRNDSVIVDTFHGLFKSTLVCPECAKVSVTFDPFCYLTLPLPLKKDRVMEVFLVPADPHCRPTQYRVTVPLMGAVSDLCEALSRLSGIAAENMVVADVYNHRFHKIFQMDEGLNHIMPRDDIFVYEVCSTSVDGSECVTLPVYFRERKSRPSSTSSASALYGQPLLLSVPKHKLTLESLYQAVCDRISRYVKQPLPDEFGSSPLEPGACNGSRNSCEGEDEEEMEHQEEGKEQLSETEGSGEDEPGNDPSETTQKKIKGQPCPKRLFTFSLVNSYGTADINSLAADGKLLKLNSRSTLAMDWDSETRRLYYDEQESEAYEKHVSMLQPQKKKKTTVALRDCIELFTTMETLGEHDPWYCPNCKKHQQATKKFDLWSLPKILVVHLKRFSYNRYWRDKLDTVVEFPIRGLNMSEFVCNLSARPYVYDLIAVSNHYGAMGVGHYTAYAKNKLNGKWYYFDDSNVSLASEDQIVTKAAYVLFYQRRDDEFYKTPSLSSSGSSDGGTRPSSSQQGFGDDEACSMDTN
Method in brief: as §1

Measured: log2 ratio of Biotin-Ahx-Ub-VS probe labelling

Chain of USP34 (Q70CQ2 whole entry, the tested form may be a part): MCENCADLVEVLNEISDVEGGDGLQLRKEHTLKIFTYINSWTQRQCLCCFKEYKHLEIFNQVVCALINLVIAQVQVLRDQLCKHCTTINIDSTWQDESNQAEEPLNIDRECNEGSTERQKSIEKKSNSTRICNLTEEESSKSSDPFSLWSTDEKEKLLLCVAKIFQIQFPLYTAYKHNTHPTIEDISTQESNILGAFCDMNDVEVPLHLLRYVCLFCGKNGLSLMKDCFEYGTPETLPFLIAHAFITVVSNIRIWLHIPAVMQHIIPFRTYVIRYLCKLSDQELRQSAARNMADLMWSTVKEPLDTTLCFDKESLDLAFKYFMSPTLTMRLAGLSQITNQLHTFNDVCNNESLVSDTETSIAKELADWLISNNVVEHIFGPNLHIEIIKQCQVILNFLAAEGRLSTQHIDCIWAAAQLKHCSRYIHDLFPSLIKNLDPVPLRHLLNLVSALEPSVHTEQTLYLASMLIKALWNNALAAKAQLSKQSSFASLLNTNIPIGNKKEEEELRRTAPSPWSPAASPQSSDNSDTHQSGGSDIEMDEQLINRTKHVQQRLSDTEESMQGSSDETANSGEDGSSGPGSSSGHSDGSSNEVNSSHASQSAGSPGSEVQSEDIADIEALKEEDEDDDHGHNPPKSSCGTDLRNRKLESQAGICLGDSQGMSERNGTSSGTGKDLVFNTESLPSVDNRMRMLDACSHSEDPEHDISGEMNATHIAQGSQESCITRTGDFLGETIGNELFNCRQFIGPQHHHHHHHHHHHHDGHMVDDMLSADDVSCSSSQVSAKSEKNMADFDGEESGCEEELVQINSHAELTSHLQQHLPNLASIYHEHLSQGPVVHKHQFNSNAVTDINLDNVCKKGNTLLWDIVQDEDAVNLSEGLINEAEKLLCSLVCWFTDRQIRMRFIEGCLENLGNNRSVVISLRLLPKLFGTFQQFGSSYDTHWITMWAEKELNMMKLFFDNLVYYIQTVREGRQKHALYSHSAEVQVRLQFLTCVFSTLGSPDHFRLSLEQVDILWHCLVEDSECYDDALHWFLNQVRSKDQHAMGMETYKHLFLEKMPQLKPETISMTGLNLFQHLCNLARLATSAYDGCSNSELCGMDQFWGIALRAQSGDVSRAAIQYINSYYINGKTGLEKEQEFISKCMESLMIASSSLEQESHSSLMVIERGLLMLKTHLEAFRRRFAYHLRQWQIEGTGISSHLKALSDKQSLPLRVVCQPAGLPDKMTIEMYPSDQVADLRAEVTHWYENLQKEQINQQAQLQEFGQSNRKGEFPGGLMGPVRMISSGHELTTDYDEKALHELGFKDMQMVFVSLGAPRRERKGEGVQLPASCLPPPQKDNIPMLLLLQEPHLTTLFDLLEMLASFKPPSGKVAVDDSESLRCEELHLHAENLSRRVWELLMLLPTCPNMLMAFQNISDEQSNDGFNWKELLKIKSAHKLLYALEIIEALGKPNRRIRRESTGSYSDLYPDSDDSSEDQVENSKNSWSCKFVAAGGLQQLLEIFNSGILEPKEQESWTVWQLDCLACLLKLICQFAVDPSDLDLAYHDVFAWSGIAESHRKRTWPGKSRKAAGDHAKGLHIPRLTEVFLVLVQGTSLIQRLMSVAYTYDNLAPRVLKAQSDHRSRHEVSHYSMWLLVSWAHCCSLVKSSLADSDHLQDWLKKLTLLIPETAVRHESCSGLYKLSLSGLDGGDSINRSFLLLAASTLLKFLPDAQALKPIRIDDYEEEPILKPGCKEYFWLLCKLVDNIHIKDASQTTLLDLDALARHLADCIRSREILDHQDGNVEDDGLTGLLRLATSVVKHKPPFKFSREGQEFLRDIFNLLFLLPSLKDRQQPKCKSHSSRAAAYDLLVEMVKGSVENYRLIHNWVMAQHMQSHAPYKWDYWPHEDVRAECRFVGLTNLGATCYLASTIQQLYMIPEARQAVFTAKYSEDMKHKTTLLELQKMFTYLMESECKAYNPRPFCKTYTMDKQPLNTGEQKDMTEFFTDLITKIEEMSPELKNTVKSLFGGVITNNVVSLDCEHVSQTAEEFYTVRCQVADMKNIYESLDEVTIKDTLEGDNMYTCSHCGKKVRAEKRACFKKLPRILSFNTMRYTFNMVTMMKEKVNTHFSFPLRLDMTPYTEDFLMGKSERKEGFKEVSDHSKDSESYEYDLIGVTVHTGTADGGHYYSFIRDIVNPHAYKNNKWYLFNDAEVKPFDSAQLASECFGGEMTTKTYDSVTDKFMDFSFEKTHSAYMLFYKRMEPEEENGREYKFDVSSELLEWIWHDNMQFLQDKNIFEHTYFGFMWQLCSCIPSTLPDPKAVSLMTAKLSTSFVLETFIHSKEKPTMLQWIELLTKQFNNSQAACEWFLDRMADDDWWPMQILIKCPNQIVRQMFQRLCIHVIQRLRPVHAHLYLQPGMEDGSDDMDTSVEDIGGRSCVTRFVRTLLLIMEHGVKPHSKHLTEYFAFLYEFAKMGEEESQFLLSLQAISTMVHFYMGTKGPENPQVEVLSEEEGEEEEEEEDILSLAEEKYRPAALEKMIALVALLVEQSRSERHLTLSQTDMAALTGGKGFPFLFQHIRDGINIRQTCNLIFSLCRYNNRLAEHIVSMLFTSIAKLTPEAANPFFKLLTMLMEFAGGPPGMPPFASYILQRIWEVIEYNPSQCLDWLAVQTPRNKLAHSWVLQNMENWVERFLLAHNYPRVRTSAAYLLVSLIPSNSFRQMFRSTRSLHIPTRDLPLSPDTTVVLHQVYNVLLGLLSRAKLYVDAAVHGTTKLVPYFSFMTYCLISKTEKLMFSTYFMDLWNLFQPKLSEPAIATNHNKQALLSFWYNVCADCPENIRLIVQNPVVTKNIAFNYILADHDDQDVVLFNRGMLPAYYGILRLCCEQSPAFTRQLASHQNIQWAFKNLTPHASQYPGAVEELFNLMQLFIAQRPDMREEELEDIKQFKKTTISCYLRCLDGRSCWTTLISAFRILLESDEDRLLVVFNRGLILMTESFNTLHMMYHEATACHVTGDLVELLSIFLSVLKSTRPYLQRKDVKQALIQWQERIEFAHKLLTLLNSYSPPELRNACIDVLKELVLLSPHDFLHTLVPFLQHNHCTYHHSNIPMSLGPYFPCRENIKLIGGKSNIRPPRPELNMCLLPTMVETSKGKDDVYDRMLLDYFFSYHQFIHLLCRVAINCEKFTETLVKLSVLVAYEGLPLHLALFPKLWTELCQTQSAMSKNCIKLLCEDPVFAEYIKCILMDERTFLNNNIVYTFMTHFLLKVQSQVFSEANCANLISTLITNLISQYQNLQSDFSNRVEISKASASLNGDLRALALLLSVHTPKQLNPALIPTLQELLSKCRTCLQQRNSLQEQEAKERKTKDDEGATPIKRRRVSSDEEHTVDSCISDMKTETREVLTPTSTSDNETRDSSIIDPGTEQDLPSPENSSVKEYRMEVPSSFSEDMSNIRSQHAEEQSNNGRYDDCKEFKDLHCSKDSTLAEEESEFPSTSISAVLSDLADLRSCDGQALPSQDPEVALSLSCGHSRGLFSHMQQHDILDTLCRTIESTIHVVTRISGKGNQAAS

CCC(NC(=O)CCl)c1ccc(Cl)cc1 (stereo not given)
inactive: USP34 -0.142 | USP36 -0.231 | USP38 0.0692 | USP39 0.0269 | USP4 0.0111
